# Measured values as given in PubChem BioAssay.
# “And” between values parts separate entries of the source, which are not always exact repeats. Equal entries are not always repeated. The source made the active and inactive calls.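 The calls were made as follows, unless noted: active = mean z-score across replicates of 1.96 or higher in either the MELAS or the Rieske mutant cell line; inactive = the rest.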
# Columns and labels:
# [1] = blockers of polyQ-driven CASP3 activation – cell-based (AID 1583); conditions: polyglutamine-induced caspase-3 activation, cell assay; stronger effect = higher value;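 tested at 10 µM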
# [2] = compounds altering viability of human ES cells (AID 493140; call rule not given here;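 also: cells exposed to compounds for four days before counting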); conditions: human embryonic stem cell survival screen; stronger effect = higher value
# [3] = stimulators of insulin release from INS-1E, primary screen, cell-based, 5 mM glucose, NPC library (AID 1117329;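 active = compound raises insulin release from rat beta cells at 5 mM glucose, no numeric limit stated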); conditions: rat INS-1E insulin secretion, at 10 µM, stronger effect = higher value
# [4] = growth inhibition of GSK3B-pretreated HCT116 cells – cell-based, CellTiter-Glo, 0.2 to 20 µM (AID 1117336;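 active = compounds lowering colon cancer cell viability after pretreatment blocking the GSK3B kinase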); conditions: HCT116 viability after GSK3B inhibitor, at 20 µM, stronger effect = higher value
# [5] = inhibition of endothelial tube formation, primary screen, imaging, VEGF stimulated, CD31 staining, tube area, NPC library (AID 1117340;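 active = compound that reduces growth-factor-driven endothelial tube area in a mixed cell culture, no cutoff stated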); conditions: VEGF-stimulated ADSC/ECFC co-culture, at 10 µM, stronger effect = higher value
# [6] = GLP1 release stimulators, primary, NCI-H716, NPC library (AID 1117341;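 active = compound raises GLP1 secretion from the human gut endocrine cells, with no numeric limit stated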); conditions: NCI-H716 cells, at 10 µM, stronger effect = higher value
# [7] = HCT116 colon cancer cell growth inhibition, primary screen, CellTiter-Glo luminescence, NPC library (AID 1117342;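 active = compounds that lower survival of HCT116 colon cancer cells in the luminescence readout, no numeric limit stated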); conditions: at 20 µM (top of the series)
# [8] = reduced SW480 viability measured with CellTiter-Glo, NPC library, primary (AID 1117343;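 active = compounds that lower viability of the colon cancer cells in the luminescence readout, with no numeric limit stated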); conditions: CellTiter-Glo luminescence; at 20 µM (top of the series) unless noted
# [9] = NPC library primary testing for decreased DLD-1 cell viability via CellTiter-Glo (AID 1117346;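 active = compounds that lower survival of DLD-1 colon cancer cells in the luminescence readout, no cutoff given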); conditions: DLD-1 viability, CellTiter-Glo luminescence; at 20 µM (top of the series)
# [10] = target: 6-phosphogluconate dehydrogenase, decarboxylating (Homo sapiens) (UniProt P52209); assay: inhibition of human phosphogluconate dehydrogenase – biochemical, recombinant enzyme, NADPH absorbance, primary screen (AID 1159550;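 active = at least 20% inhibition of 6-phosphogluconate dehydrogenase activity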); conditions: recombinant 6PGD, NADPH absorbance 341 nm; at 10 µM; stronger effect = higher value
# 6-phosphogluconate dehydrogenase, decarboxylating (Homo sapiens), sequence (P52209 whole entry, looked up): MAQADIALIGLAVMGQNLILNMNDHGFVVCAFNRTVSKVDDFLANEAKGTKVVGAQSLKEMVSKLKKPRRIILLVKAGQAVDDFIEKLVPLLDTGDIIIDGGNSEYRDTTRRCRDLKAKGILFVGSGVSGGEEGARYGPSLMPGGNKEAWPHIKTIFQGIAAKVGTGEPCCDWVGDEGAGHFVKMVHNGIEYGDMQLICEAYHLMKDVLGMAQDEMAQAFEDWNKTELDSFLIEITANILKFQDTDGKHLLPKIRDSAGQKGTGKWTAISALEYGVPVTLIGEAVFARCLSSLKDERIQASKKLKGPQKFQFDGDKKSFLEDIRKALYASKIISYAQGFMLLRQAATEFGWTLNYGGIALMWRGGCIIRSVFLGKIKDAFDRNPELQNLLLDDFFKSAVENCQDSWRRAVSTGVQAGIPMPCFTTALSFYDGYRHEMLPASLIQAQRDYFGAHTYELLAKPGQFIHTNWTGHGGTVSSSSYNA
# [11] = modulation of C. elegans fzo-1 (AID 1259413; call rule not given here;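 also: fzo-1 mutant C. elegans worms in liquid wells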); conditions: C. elegans fzo-1 modulator screen, mean read-out; stronger effect = higher value
# [12] = EMT-state selective cytotoxicity in co-culture – imaging, PC-3E GFP, TEM4-18 mCherry, primary screen (AID 1345086;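 active = compounds killing one labelled cell type while sparing the other, by normalised counts and ratio limits, not self-fluorescent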;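 as to all read-outs here: cells exposed to compound for 72 h before imaging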;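 as to red/green cell ratio (normalised): normalised mesenchymal count divided by normalised epithelial count so high means epithelial killing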); conditions: PC-3E GFP / TEM4-18 mCherry co-culture, imaging cell counts, at 1 µM; for red/green cell ratio (normalised): actives lie on both sides, counts scaled to control wells, 1 = unselective
# [13] = MELAS cybrid and Rieske KO viability enhancers – cell-based, MELAS cybrids, Rieske KO mouse fibroblasts, CellTiter-Glo, primary screen (AID 1508586); conditions: low glucose;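 also: z relative to plate mean and SD of compound and empty wells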
# [14] = target: NAD(+) hydrolase SARM1 (Homo sapiens) (UniProt Q6SZW1); assay: blocking NAD cleavage by SARM1 SAM-TIR – cell lysate, NAD-Glo luminescence (AID 1508614;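 active = compound whose remaining NAD level is above about 45 nM, limit read from the data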;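 also: higher remaining NAD means stronger inhibition of SARM1 NADase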); conditions: SAM-TIR HEK293T lysate NADase, at 1 µM, stronger effect = higher value
# NAD(+) hydrolase SARM1 (Homo sapiens), sequence (Q6SZW1 whole entry, looked up, the tested form may be a part): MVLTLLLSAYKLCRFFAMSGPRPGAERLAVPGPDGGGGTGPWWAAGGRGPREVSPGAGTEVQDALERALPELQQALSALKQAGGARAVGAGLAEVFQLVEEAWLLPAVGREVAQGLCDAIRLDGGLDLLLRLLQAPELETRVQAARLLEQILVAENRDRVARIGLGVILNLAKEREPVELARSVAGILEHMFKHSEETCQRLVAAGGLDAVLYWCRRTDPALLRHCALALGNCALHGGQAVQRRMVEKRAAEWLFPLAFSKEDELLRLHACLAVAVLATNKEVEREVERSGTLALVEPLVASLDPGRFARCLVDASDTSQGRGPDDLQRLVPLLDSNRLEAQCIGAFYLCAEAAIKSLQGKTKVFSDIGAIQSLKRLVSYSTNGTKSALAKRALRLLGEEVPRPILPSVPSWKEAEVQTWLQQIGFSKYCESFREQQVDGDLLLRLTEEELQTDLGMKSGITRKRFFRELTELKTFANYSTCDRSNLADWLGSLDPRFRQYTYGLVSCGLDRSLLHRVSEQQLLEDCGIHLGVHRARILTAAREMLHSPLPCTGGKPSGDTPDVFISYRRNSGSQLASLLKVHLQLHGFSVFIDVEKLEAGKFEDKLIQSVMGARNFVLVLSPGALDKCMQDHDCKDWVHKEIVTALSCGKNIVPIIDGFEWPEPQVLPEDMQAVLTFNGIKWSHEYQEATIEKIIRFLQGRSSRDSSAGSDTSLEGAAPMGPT
# [15] = target: Mitogen-activated protein kinase 7 (Homo sapiens) (UniProt Q13164); assay: Gal4-ERK5 driven luciferase induction – cell-based, HTS, primary screen (AID 1508626;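 active = luciferase signal above three times the same-plate solvent-only control wells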;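 also: luciferase driven by Gal4-ERK5 fusion binding five Gal4 sites before minimal TATA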); conditions: HeLa Gal4-ERK5 transactivation, 18 h, at 5 µM, stronger effect = higher value
# Mitogen-activated protein kinase 7 (Homo sapiens), sequence (Q13164 whole entry, looked up, the tested form may be a part): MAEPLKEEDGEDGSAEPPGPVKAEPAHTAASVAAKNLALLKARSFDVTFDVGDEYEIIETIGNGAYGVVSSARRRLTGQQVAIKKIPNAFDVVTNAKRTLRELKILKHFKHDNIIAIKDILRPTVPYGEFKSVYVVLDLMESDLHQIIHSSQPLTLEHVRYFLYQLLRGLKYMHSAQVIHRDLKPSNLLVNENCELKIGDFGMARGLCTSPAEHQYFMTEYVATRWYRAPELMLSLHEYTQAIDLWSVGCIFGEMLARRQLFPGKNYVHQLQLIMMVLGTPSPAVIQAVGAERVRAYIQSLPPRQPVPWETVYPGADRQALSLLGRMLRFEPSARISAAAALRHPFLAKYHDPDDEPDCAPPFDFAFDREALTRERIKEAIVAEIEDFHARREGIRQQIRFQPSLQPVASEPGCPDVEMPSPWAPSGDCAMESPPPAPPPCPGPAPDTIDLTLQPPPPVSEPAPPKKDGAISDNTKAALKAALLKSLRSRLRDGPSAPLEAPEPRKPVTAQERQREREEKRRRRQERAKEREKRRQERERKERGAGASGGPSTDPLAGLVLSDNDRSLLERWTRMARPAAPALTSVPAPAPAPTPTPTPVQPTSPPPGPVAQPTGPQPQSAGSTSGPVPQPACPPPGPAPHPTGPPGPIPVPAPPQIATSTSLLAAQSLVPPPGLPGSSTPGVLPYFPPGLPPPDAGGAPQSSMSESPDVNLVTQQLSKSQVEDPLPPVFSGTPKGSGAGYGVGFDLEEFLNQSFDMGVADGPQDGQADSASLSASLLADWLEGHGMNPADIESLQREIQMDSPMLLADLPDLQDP
# [16] = galactose survival enhancers in mitochondrial complex I cybrids – cell-based, galactose medium, ATP luminescence, primary screen (AID 1645843;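 active = z-score of at least 1.8 in each of two replicates, scored against plate mean and spread of sample wells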;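 also: positive z means more ATP and so rescue of galactose-driven cybrid death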); conditions: complex I mutant cybrid cells, 72 h, stronger effect = higher value
# [17] = Wnt pathway potentiators raising nuclear beta-catenin – imaging, WNT3A-conditioned medium, mouse C2C12, NPC library, primary screen (AID 1117326; in the data active = nuclear beta-catenin stimulation mostly above about 4.2%, no sharp cut-off; inactive = mostly below about 10%); conditions: stronger effect = higher value
# [18] = P. berghei load reduction in hepatocytes – cell-based, HepG2, luciferase luminescence, HepG2 viability, primary screen (AID 624349; in the data active = parasite load remaining mostly below about 12%, no sharp cut-off; inactive = mostly above about 10%;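 also: 100% = mean of DMSO negative control wells on the same plate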); conditions: P. berghei liver stage in HepG2, luciferase luminescence, concentration not given here; parasite load remaining: stronger effect = lower value; viability: measured here: HepG2 viability without parasites
# [19] = viability loss with induced miR-34 in A549 – imaging, A549 dox-inducible miR-34, nuclei and caspase counts, primary screen (AID 1347080;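 active = compounds whose cell count with miR-34 switched on is under 0.7 times the count with it off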); conditions: A549 miR-34 inducible, Hoechst nuclei count, 48 h
# [20] = measured here: epithelial PC-3E GFP cell survival
# [21] = measured here: mesenchymal TEM4-18 mCherry cell survival
# [22] = MELAS cybrid survival, CellTiter-Glo 48 h, stronger effect = higher value
# [23] = Rieske KO mouse fibroblast survival, CellTiter-Glo 72 h
# [24] = stronger effect = lower value, cell number ratio, induced over uninduced
# [25] = measured here: relative caspase fold change +Dox/-Dox
# [26] = measured here: total cells with miR-34 induction, stronger effect = lower value
# [27] = measured here: total cells without miR-34 induction
compound,measurement,setting,value
CN(C)C(=O)C(CCN1CCC(O)(c2ccc(Cl)cc2)CC1)(c1ccccc1)c1ccccc1,inhibition,[1],18.5%
same,survival,[2],9 (inactive)
same,insulin secretion stimulation,[3],1.9% (inactive)
same,viability decrease,[4],64.9% (active)
same,tube area decrease,[5],11.7% (inactive)
same,GLP1 secretion stimulation,[6],2.9% (inactive)
same,inhibition of viability,[7],90.6% (active)
same,viability decrease (inhibition),[8],99.6% (active)
same,viability decrease (inhibition),[9],88.2% (active)
same,inhibition,[10],1.17% (inactive)
same,mean signal,[11],201 (inactive)
same,red/green cell ratio (normalised),[12],1.02 (inactive)
same,normalised cell number,[12]; [20],1.3
same,normalised cell number,[12]; [21],1.33
same,z-score,[13]; [22],-0.364 (inactive) and -0.238 (inactive) and 0.591 (inactive)
same,z-score,[13]; [23],-1.34 and 0.463 and -0.456
same,remaining NAD,[14],10 nM (inactive)
same,luciferase signal,[15],40 AU (inactive)
CN1CCN(C2=Nc3cc(Cl)ccc3Nc3ccccc32)CC1,inhibition,[1],-23.8%
same,survival,[2],15.2 (inactive)
same,insulin secretion stimulation,[3],3.6% (inactive)
same,viability decrease,[4],17.2% (inactive)
same,tube area decrease,[5],-0.2% (inactive)
same,GLP1 secretion stimulation,[6],7.2% (inactive)
same,inhibition of viability,[7],63% (active)
same,viability decrease (inhibition),[8],66.6% (active)
same,viability decrease (inhibition),[9],14.1% (inactive)
same,inhibition,[10],-3.75% (inactive)
same,mean signal,[11],262 (inactive)
same,red/green cell ratio (normalised),[12],1.04 (inactive)
same,normalised cell number,[12]; [20],1.09
same,normalised cell number,[12]; [21],1.14
same,z-score,[13]; [22],-1.17 (inactive) and -0.401 (inactive) and 0.405 (inactive)
same,z-score,[13]; [23],0.276 and 0.587
same,remaining NAD,[14],10 nM (inactive)
same,luciferase signal,[15],24 AU (inactive)
CC(C(=O)O)c1cccc(C(=O)c2ccccc2)c1 (stereo unspecified),inhibition,[1],-50.9%
same,survival,[2],15.6 (inactive)
same,insulin secretion stimulation,[3],1.7% (inactive)
same,viability decrease,[4],9.9% (inactive)
same,tube area decrease,[5],-21.2% (inactive)
same,GLP1 secretion stimulation,[6],1.2% (inactive)
same,inhibition of viability,[7],1.73% (inactive)
same,viability decrease (inhibition),[8],1.9% (inactive)
same,viability decrease (inhibition),[9],-13.8% (inactive)
same,inhibition,[10],-9.9% (inactive)
same,mean signal,[11],232 (inactive)
same,red/green cell ratio (normalised),[12],1.06 (inactive)
same,normalised cell number,[12]; [20],1.07
same,normalised cell number,[12]; [21],1.13
same,z-score,[13]; [22],-0.241 (inactive) and 0.309 (inactive) and -0.387 (inactive)
same,z-score,[13]; [23],0.963 and -0.169 and -0.868
same,remaining NAD,[14],10 nM (inactive)
same,luciferase signal,[15],60 AU (inactive)
same,z-score,[16],0.45 (inactive) and 0.27 (inactive) and 0.89 (inactive)
CC(C)OC(=O)C(C)(C)Oc1ccc(C(=O)c2ccc(Cl)cc2)cc1,inhibition,[1],-9.13%
same,survival,[2],16.9 (inactive)
same,nuclear beta-catenin stimulation,[17]; at 10 µM,1.9% (inactive)
same,nuclear beta-catenin stimulation,"[17]; stimulation, at 2 µM",6.9%
same,viability decrease,[4],81.1% (active)
same,inhibition of viability,[7],81.4% (active)
same,viability decrease (inhibition),[8],75.1% (active)
same,viability decrease (inhibition),[9],57.5% (active)
same,inhibition,[10],13.2% (inactive)
same,mean signal,[11],232 (inactive)
same,red/green cell ratio (normalised),[12],1.01 (inactive)
same,normalised cell number,[12]; [20],1
same,normalised cell number,[12]; [21],1
same,z-score,[13]; [22],0.204 (inactive) and 1.22 (inactive) and 0.396 (inactive)
same,z-score,[13]; [23],0.718 and 0.00922 and -0.202
same,remaining NAD,[14],10 nM (inactive)
same,luciferase signal,[15],56 AU (inactive)
same,z-score,[16],-1 (inactive) and -1.21 (inactive) and -1.85 (inactive)
NC(=O)c1cccnc1,parasite load remaining,[18],64% (inactive) and 68.4% (inactive) and 18% (inactive)
same,viability,[18],200% and 89.4% and 114%
same,nuclear beta-catenin stimulation,[17]; at 10 µM,0.1% (inactive)
same,nuclear beta-catenin stimulation,"[17]; stimulation, at 2 µM",7.7%
same,viability decrease,[4],7% (inactive)
same,tube area decrease,[5],-7.9% (inactive)
same,inhibition of viability,[7],11.2% (inactive)
same,viability decrease (inhibition),[8],1.3% (inactive)
same,viability decrease (inhibition),[9],4.3% (inactive)
same,mean signal,[11],256 (inactive)
same,red/green cell ratio (normalised),[12],1.14 (inactive)
same,normalised cell number,[12]; [20],1.05
same,normalised cell number,[12]; [21],1.2
same,z-score,[13]; [22],-0.258 (inactive) and -0.151 (inactive) and -0.172 (inactive)
same,z-score,[13]; [23],0.704 and -0.543 and -0.673
same,luciferase signal,[15],32 AU (inactive)
same,z-score,[16],0.75 (inactive) and 0.635 (inactive)
CO[C@]1(NC(=O)CSC(F)F)C(=O)N2C(C(=O)O)=C(CSc3nnnn3CCO)CO[C@H]21,insulin secretion stimulation,[3],0.75% (inactive)
same,viability decrease,[4],11.4% (inactive)
same,tube area decrease,[5],7.5% (inactive)
same,GLP1 secretion stimulation,[6],4% (inactive)
same,inhibition of viability,[7],-0.4% (inactive)
same,viability decrease (inhibition),[8],-2.1% (inactive)
same,viability decrease (inhibition),[9],-3.6% (inactive)
O=C(CCCN1CCC(O)(c2ccc(Cl)cc2)CC1)c1ccc(F)cc1,inhibition,[1],-12.1%
same,survival,[2],6.08 (inactive)
same,insulin secretion stimulation,[3],10.8% (inactive)
same,viability decrease,[4],75.7% (active)
same,tube area decrease,[5],-3.9% (inactive)
same,GLP1 secretion stimulation,[6],7.5% (inactive)
same,inhibition of viability,[7],63.5% (active)
same,viability decrease (inhibition),[8],66.8% (active)
same,viability decrease (inhibition),[9],35.5% (inactive)
same,inhibition,[10],-6.6% (inactive)
same,mean signal,[11],271 (inactive)
same,red/green cell ratio (normalised),[12],0.92 (inactive)
same,normalised cell number,[12]; [20],0.87
same,normalised cell number,[12]; [21],0.8
same,z-score,[13]; [22],-0.322 (inactive) and 0.952 (inactive) and 0.0534 (inactive)
same,z-score,[13]; [23],-0.84 and 0.343 and 0.587
same,remaining NAD,[14],10 nM (inactive)
same,luciferase signal,[15],40 AU (inactive)
Cc1cc(-n2nc3ccc(Cl)cc3n2)c(O)c(C(C)(C)C)c1,nuclear beta-catenin stimulation,[17]; at 10 µM,3.3% (inactive)
same,nuclear beta-catenin stimulation,"[17]; stimulation, at 2 µM",10.1%
same,viability decrease,[4],29.7% (inactive)
same,inhibition of viability,[7],22.8% (inactive)
same,viability decrease (inhibition),[8],1.3% (inactive)
same,viability decrease (inhibition),[9],8% (inactive)
C[C@@H](C1=C(CCN(C)C)Cc2ccccc21)c1ccccn1,nuclear beta-catenin stimulation,[17]; at 10 µM,-0.2% (inactive)
same,nuclear beta-catenin stimulation,"[17]; stimulation, at 2 µM",8.1%
same,viability decrease,[4],37.5% (inactive)
same,inhibition of viability,[7],-11.9% (inactive)
same,viability decrease (inhibition),[8],63.6% (active)
same,viability decrease (inhibition),[9],-48.2% (inactive)
same,fold change,[19]; [24],0.916 (inactive)
same,fold change,[19]; [25],0.633
same,cell count,[19]; [26],7800
same,cell count,[19]; [27],8520
same,z-score,[16],-0.445 (inactive)
Oc1ccc(O)cc1,parasite load remaining,[18],24.8% (inactive) and -0.995% (inactive)
same,viability,[18],92.7% and 79.1%
same,nuclear beta-catenin stimulation,[17]; at 10 µM,10.9% (inactive)
same,nuclear beta-catenin stimulation,"[17]; stimulation, at 2 µM",14.4%
same,viability decrease,[4],45.2% (inactive)
same,inhibition of viability,[7],-47.7% (inactive)
same,viability decrease (inhibition),[8],20.4% (inactive)
same,viability decrease (inhibition),[9],-15% (inactive)
same,inhibition,[10],10.8% (inactive)
same,red/green cell ratio (normalised),[12],1.14 (inactive)
same,normalised cell number,[12]; [20],1.14
same,normalised cell number,[12]; [21],1.29
same,fold change,[19]; [24],0.97 (inactive) and 0.922 (inactive)
same,fold change,[19]; [25],0.837 and 1.69
same,cell count,[19]; [26],7800 and 7820
same,cell count,[19]; [27],8040 and 8490
same,remaining NAD,[14],10 nM (inactive)
same,luciferase signal,[15],40 AU (inactive)
same,z-score,[16],-1.04 (inactive)
